Source: PubChem BioAssay AID504834 (National Center for Advancing Translational Sciences (NCATS), 2011)
The whole screen tested about 320,000 compounds, of which about 22,000 (6.9%) were called active. Not shown: some 27% with an inconclusive outcome. Calls come from the whole dose curve; as a rule, active = well fitted inhibition curve with a large enough effect; inconclusive = small, poorly fitted or top-dose-only effect, or another doubt; inactive = no such curve, though single readings can be large or run the other way. The list comes from a sample in which actives are over-represented; it also holds similar structures and randomly drawn compounds.

Test: Primary qHTS for delayed death inhibitors of the malarial parasite plastid, 96 hour incubation
Details: P. falciparum luciferase reporter growth; series mostly up to 28.7 µM; activity change, negative = inhibition: at the top concentration
Outline: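 Compounds incubated with erythrocytes infected by luciferase-expressing P. falciparum (2% hematocrit, 0.05% parasitemia final) for 96 hours, 37 C in 5% CO2. Growth inhibition scored as decreased luciferase luminescence.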
% is set by controls: 0 for no effect and ±100 for the full control effect; potency is the fitted concentration of half-maximal effect.

| SMILES | activity change, negative = inhibition | Potency |
| --- | --- | --- |
| COc1ccc(S(=O)(=O)NC(C)c2ccccc2)cc1C(=O)N1CCCCC1 (configuration not stated) | 25.7% (inactive) |  |
| COc1cc(OC)cc(-c2nc3nc(C)c(CCC(=O)NCc4ccco4)c(C)n3n2)c1 | 24.9% (inactive) |  |
| CCN(CC(=O)Nc1cc(Cl)ccc1C)C(=O)Cn1c(=O)cnc2ccccc21 | 36.2% (inactive) |  |
| CCCCn1c(N)c(N(CC)C(=O)c2ccccc2C(F)(F)F)c(=O)[nH]c1=O | 14.2% (inactive) |  |
| COCCOC(=O)C1=C(C)NC(=O)NC1c1ccc(Cl)cc1 (configuration not stated) | 10.3% (inactive) |  |
| O=C(NCC(=O)N(c1ccccc1)C(C(=O)NCC1CCCO1)c1ccccc1)c1cccs1 (configuration not stated) | -23.4% (inactive) |  |
| Cc1nc2ccccc2c(=O)n1-c1ccc(F)c(NC(=O)c2cccs2)c1 | 12% (inactive) |  |
| O=C(CNC(=O)c1cccs1)N/N=C/c1cccc(Br)c1 | 38.7% (inactive) |  |
| COc1ccc(NS(=O)(=O)c2cc(NC(=O)/C=C/c3cc(OC)c(OC)c(OC)c3)ccc2N2CCCCC2)cc1 |  | 2.08 µM (active) |
| Cc1ccc(C(=O)CSc2ccccc2C(=O)O)cc1 | 188% (inactive) |  |
| O=C(Nc1ccccc1Cl)NC1(C(=O)N2CCOCC2)CCCCC1 | -0.281% (inactive) |  |
| COc1cc(Cl)ccc1OCc1cc(C(=O)N2CC[C@@H]3CCCC[C@H]3C2)no1 | -29.8% (inactive) |  |
| COc1cc(/C=C(\C#N)c2nc3ccccc3[nH]2)ccc1O | 2.89% (inactive) |  |
| CCOC(=O)c1cccc(NC(=O)CN2C(=O)C3CC=CCC3C2=O)c1 (configuration not stated) | -20.6% (inactive) |  |
| CCCCN(CC)C(=O)c1ccc2c(c1)OCO2 | 0% (inactive) |  |
| CCCC(=O)Nc1ccc2c(c1)nc(CCNC(=O)c1ccco1)n2C | 0% (inactive) |  |
| CC1Cc2ccccc2N1C(=O)CSc1nnc(-c2ccc(S(=O)(=O)N3CCCC3)cc2)n1C (configuration not stated) | -27.2% (inactive) |  |
| CNC(=O)C1CC(=O)N(Cc2ccc3c(c2)OCO3)C(=Nc2ccc(F)cc2)S1 (configuration not stated) |  | 6.57 µM (active) |
| Clc1c(OCCCn2ccnc2)ccc2ccccc12 | 203% (inactive) |  |
| O=C1c2ccccc2C(Nc2ccc3c(c2)OCCO3)N1Cc1ccco1 (configuration not stated) |  | 4.65 µM (active) |
| Cn1c(=NC(=O)c2cnccn2)sc2ccccc21 |  | 11.7 µM (active) |
| O=C(O)/C=C/c1ccc(OCCCF)cc1 | 18% (inactive) |  |
| CCN1C(=O)/C(=C2/Sc3ccccc3N2CCCS(=O)(=O)O)SC1=S | 61.5% (inactive) |  |
| CCOc1ccc(NC(=S)NC(=O)/C=C/c2ccc(OC)cc2)c([N+](=O)[O-])c1 | 12.4% (inactive) |  |
| O=C(NC(=S)Nc1ccc(S(=O)(=O)Nc2ncccn2)cc1)c1cccc(Br)c1 | -13.4% (inactive) |  |
| CCN(C(=O)COC(=O)C1CCN(S(=O)(=O)c2ccc(C)c(C)c2)CC1)C1CCS(=O)(=O)C1 (configuration not stated) | -1.93% (inactive) |  |

| SMILES | activity change, negative = inhibition | Potency |
| --- | --- | --- |
| COCC1CCN(C(=O)CCc2nnc(C3(c4ccc(Cl)cc4)CCC3)o2)C1 (configuration not stated) | -0.798% (inactive) |  |
| CCOc1cc(C(=O)O)ccc1OCCOc1ccccc1 | 10.2% (inactive) |  |
| Cc1nnc(Sc2nc3c(c(=O)[nH]c(=O)n3C)n2Cc2ccccc2)s1 | -11.4% (inactive) |  |
| CN(C)S(=O)(=O)c1cccc(NC(=O)COC(=O)/C=C/c2cccs2)c1 | 55.6% (inactive) |  |
| CCc1nn(CC(=O)N2CCN(CC)CC2)c(=O)c2cccn12 | 40.8% (inactive) |  |
| CC(=O)Nc1cccc(OCC(=O)/C=C2\N(C)c3ccccc3C2(C)C)c1 |  | 0.828 µM (active) |
| CSc1ncc(Cl)c(C(=O)Nc2cc(C)ccc2C)n1 | -13% (inactive) |  |
| O=C(c1ccccc1)N1CCC(CC2CC(c3ccc(Cl)cc3)=NO2)(C(=O)NCC2CCCCC2)CC1 (configuration not stated) |  | 1.04 µM (active) |
| N#Cc1cccc(OC(=O)c2ccc3c(=O)n4c(nc3c2)CCC4)c1 | 47.2% (inactive) |  |
| COc1ccc(-c2cc(=O)oc3cc(OC(C)C(=O)Nc4ccc(CN5CCOCC5)cc4)ccc23)cc1 (configuration not stated) |  | 9.28 µM (active) |
| COc1ccc(F)cc1S(=O)(=O)N1CCCCC1 | -25.6% (inactive) |  |
| CCc1nnc(NC(=O)/C=C/c2ccc(C)o2)s1 |  | 10.4 µM (active) |
| Cc1ccc(S(=O)(=O)N2CCC(C(=O)N[C@@H](C)C(=O)NCc3ccco3)CC2)cc1 | -18.9% (inactive) |  |
| Cc1ccc(C(=O)CCC(=O)N(C)CC(=O)Nc2c(Cl)cccc2Cl)cc1 | 21.6% (inactive) |  |
| O=C(Cn1nc(Cc2cccnc2)c2ccccc2c1=O)NCC1CCCO1 (configuration not stated) |  | 9.28 µM (active) |
| O=C(c1ccc(F)cc1)n1c(=S)nc2ccccn21 | 135% (inactive) |  |
| O=C1NC(=O)C(CCc2ccccn2)(Cc2cccc(Cl)c2Cl)C(=O)N1c1ccc(Br)cc1 (configuration not stated) | 30.6% (inactive) |  |
| O=C(c1ccc(Cl)cc1)N1N=C(c2ccccn2)CC1(O)C(F)(F)F (configuration not stated) |  | 6.57 µM (active) |
| O=S(=O)(c1ccc(F)cc1)N1CCN(C(=S)NCc2ccco2)CC1 |  | 0.657 µM (active) |
| Cc1ccc(Cl)c(NC(=O)CN2CCN(C=O)CC2)c1 | 23.5% (inactive) |  |
| CCCCC(CC)CNCc1cccn1CCN1CCOCC1 (configuration not stated) |  | 11.7 µM (active) |
| CN(C)S(=O)(=O)c1ccc(Cl)c(NC(=O)COC(=O)CC(NC(N)=O)c2ccc(Cl)cc2)c1 (configuration not stated) | 5.17% (inactive) |  |
| COC(=O)c1cccc(N(C(=O)CNC(=O)c2cccs2)C(C(=O)NCC2CCCO2)c2ccc(OC)c(OC)c2)c1 (configuration not stated) | 25.5% (inactive) |  |
| CSc1ccc(C(=O)C2CCCN(C(=O)c3ccc(C)nc3)C2)cc1 (configuration not stated) | -19.8% (inactive) |  |
| O=c1onc(-c2c(F)cccc2F)n1-c1ccccc1Cl | -7.75% (inactive) |  |
| Cc1nc2ncnn2c(C)c1CCC(=O)N1CCN(C(=O)c2ccco2)CC1 | 37% (inactive) |  |

| SMILES | activity change, negative = inhibition | Potency |
| --- | --- | --- |
| O=C(NCc1ccccn1)c1c(O)c2c([nH]c1=O)CCCC2 |  | 7.38 µM (active) |
| Cc1ccc(F)cc1NC(=O)c1cccc(N(C)C)c1 |  | 11.7 µM (active) |
| CCN(CC)CCC(c1cc(OC)c(OC)c(OC)c1)c1c(OC)cc(OC)c2c(-c3ccccc3)cc(=O)oc12 (configuration not stated) |  | 2.94 µM (active) |
| O=C(COc1cccc(Cl)c1)NCc1ccccc1 | -11.8% (inactive) |  |
| Cc1ccc(C(=O)O/N=C(\N)c2ccccn2)cc1Cl | 11.2% (inactive) |  |
| COC(=O)c1c(C)oc(C)c1S(=O)(=O)NCc1ccc(Cl)cc1 | 5.34% (inactive) |  |
| S=C(NCc1ccco1)Nc1ccc2c(c1)OCCO2 | -0.369% (inactive) |  |
| CC(=O)c1c(N2CCOCC2)nc(=S)n(-c2cc(C)ccc2C)c1C | 0.824% (inactive) |  |
| CC(=O)c1ccc(S(=O)(=O)N2CCN(C(=O)/C=C/c3ccc4ccccc4n3)CC2)cc1 |  | 5.22 µM (active) |
| CCc1cccc(NC(=O)COC(=O)C2CCN(c3ccc(C(F)(F)F)cn3)CC2)c1 | 0% (inactive) |  |
| CC1CN(C(=O)CCC(=O)NCc2cccnc2)c2ccccc2O1 (configuration not stated) | 23.8% (inactive) |  |
| COc1cccc2cc(C(=O)N3CCN(C(=O)c4ccccc4)CC3)c(=O)oc12 | 6.51% (inactive) |  |
| CC(=O)Nc1ccc(NC(=O)COC(=O)c2ccccc2C(=O)c2ccccc2)cc1 | -7.56% (inactive) |  |
| COc1nc(N(C)C)nc(N2CC(=O)N(CCNS(=O)(=O)c3ccc(C)cc3)C2=N)n1 |  | 2.33 µM (active) |
| Cc1ccc(-c2nn(-c3ccccc3)cc2C(=O)NCCCN2CCCC2=O)cc1 | -20.1% (inactive) |  |
| CCOc1ccc(NC(=O)CC2C(=O)N(c3ccccc3)C(=O)N2CCOC)cc1 (configuration not stated) | 35.9% (inactive) |  |
| COc1ccc(CCNC(=O)Cn2c(=O)n(CC3CCCO3)c(=O)c3ccccc32)cc1OC (configuration not stated) | -9.63% (inactive) |  |
| O=C(c1cc(-c2ccc(O)cc2)on1)N1CCOCC1 | 276% (inactive) |  |
| CC(=O)c1nn(-c2cccc(Br)c2)cc1C(=O)c1cccc2ccccc12 |  | 6.57 µM (active) |
| COc1cccc(C2=CC(=O)C[C@H](c3ccc(F)cc3)C2)c1OC | 1.99% (inactive) |  |
| NC(=S)Nc1c(Cl)cccc1Cl | -1.64% (inactive) |  |
| O=C(CNC(=O)[C@@H]1Cc2ccccc2CN1)NC1CCCCC1 | 38.7% (inactive) |  |
| CCOc1cc(C2C(C(=O)c3ccco3)=C(O)C(=O)N2Cc2ccccc2)ccc1O (configuration not stated) | 10.9% (inactive) |  |
| O=C(CN1CCCCC1)NC(=O)Nc1ccccc1F | 34.5% (inactive) |  |
| O=C(/C=C/c1ccc(F)cc1)NC(=S)NNC(=O)c1cccnc1 | 41% (inactive) |  |
| CCc1ccc(C(=O)COC(=O)c2ccco2)cc1 | -16.8% (inactive) |  |

| SMILES | activity change, negative = inhibition | Potency |
| --- | --- | --- |
| Cc1cc(C)cc(N(CCC#N)C(=O)CN2C(=O)NC3(CCCC3)C2=O)c1 | 13.1% (inactive) |  |
| [O-][N+]12CCCCC1CCCC2CO (configuration not stated) | 2.61% (inactive) |  |
| Cn1c(Nc2ccccc2)cc(=O)n(C)c1=O | 11.9% (inactive) |  |
| O=C(CNCc1ccco1)Nc1cc(S(=O)(=O)N2CCOCC2)ccc1N1CCCC1 | 20.8% (inactive) |  |
| COc1cccc(C(=O)n2ccc(-c3cccs3)n2)c1 | 0% (inactive) |  |
| CCCC(NC(=O)c1ccccc1)c1nc2ccccc2n1Cc1ccc(C(=O)OC)o1 (configuration not stated) |  | 8.28 µM (active) |
| Cc1ccc2[nH]c(=O)c(CC(=O)O)c(-c3ccccc3)c2c1 | 0.826% (inactive) |  |
| CCOc1ccc(C(CCc2ccccc2)NC(=O)c2ccc(OC)c(OC)c2)cc1OCC (configuration not stated) |  | 0.233 µM (active) |
| Cc1ccc(-c2nc3ccccc3[nH]c2=O)cc1 | 111% (inactive) |  |
| O=C(NCc1csc(-c2cccs2)n1)C1CC1 | 88.8% (inactive) |  |
| CN(C(=O)COC(=O)Cn1cnc2c1c(=O)n(C)c(=O)n2C)C1(C#N)CCCCC1 | 14.8% (inactive) |  |
| CCNC(=O)CSc1nc(-c2ccccc2)cs1 | -65.4% (inactive) |  |
| COc1ccc(N2C(=O)C3CCCN3C2c2cc(OC)c(OC)cc2OC)cc1 (configuration not stated) | 45.6% (inactive) |  |
| CCn1c(SCC(=O)N/N=C/c2ccccc2OCC(=O)O)nnc1-c1ccc(C(C)(C)C)cc1 | 2.33% (inactive) |  |
| Cc1ccc(OCC(=O)OC(C)CN(C)Cc2ccccc2)cc1 (configuration not stated) | 8.03% (inactive) |  |
| O=C(NCCN1CCOC1=O)C1CCC(=O)N(CCc2ccc(Cl)cc2)C1 (configuration not stated) | -21.2% (inactive) |  |
| O=C(NCCCn1ccnc1)c1cc(Br)c(Br)s1 | 11.1% (inactive) |  |
| CC(C)NC(=O)NNc1c(Cl)cncc1Cl | 23% (inactive) |  |
| C/C(=N\NC(=O)c1ccoc1C)c1ccccc1O | 163% (inactive) |  |
| O=C(NC1CC1)C(Cc1ccccc1)NS(=O)(=O)c1ccccc1F (configuration not stated) | 11.3% (inactive) |  |
| COc1ccc(/C=C/C(=O)c2ccc(NS(=O)(=O)c3ccc(C)cc3)cc2)cc1O |  | 11.7 µM (active) |
| COCCNc1nnc(SCC(=O)NNC(=O)c2ccco2)s1 | -15.4% (inactive) |  |
| CN(C(=O)COC(=O)c1nc(Cl)ccc1Cl)C1CCS(=O)(=O)C1 (configuration not stated) | 23.1% (inactive) |  |
| CCCNC(=O)C(=O)Nc1cc2c3c(c1)CCC(=O)N3CCC2 | 28.4% (inactive) |  |
